Measurements: PubChem BioAssay (Tox21)
Results filed as inconclusive are left out. Activity calls are given as the source filed them. Unless noted, calls follow the shape of the dose curve; as a rule, active = well fitted curve in the direction sought with a large enough effect in the repeat runs; inconclusive = weak or mixed curves; inactive = no such curve, though single readings can be large; an effect the other way counts as inactive or inconclusive.

Experiments:
[1] = qHTS assay to identify small molecule antagonists of the estrogen receptor alpha (ER-alpha) signaling pathway using the BG1 cell line in the presence of 0.1 nM 17-beta-estradiol - cell viability counter screen (AID 1259241); also: nearly all actives have a fitted effect of over 40% in size; also: potency is read from the fitted curve at half-maximal effect
Procedure, shortened: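 Estradiol-stimulated (0.1 nM) VM7Luc4E2 cells exposed to compounds 22 hr; viability measured by fluorescence of cleaved CellTiter-Fluor substrate after 30 min.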

[2] = qHTS assay to identify small molecule antagonists of the androgen receptor (AR) signaling pathway using the MDA cell line in the presence of 0.5 nM R1881 - cell viability counter screen (AID 1259242); also: nearly all actives have a fitted effect of over 45% in size
Procedure, shortened: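 Counter screen for cytotoxicity run in the same wells as the AR antagonist reporter screen: MDA-kb2 cells were treated 16 hr with test compounds and 0.5 nM R1881, then live-cell protease activity was measured by fluorescence.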

[3] = qHTS assay to identify small molecule HDAC inhibitors (AID 1259364); also: nearly all actives have a fitted effect of over 45% in size; also: potency is read from the fitted curve at half-maximal effect
Procedure, shortened: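 Luminescence from a cell-permeant luminogenic class I/II HDAC substrate reports endogenous deacetylase activity in intact HCT-116 cells treated with compounds for 2 h.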

[4] = qHTS assay to identify small molecule HDAC inhibitors - cell viability counter screen (AID 1259365); also: series mostly up to about 92 µM; nearly all actives have a fitted effect of over 50% in size
Procedure, shortened: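 After overnight seeding at 1,500 cells per well, wild-type HCT-116 cultures took up compounds in DMSO for 2hr at 37 C. Viable cell content came from luminescence with CellTiter-Glo.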

[5] = qHTS assay to identify small molecule antagonists of the sonic hedgehog signaling (Shh) pathway - cell viability counter screen (AID 1259367); also: nearly all actives have a fitted effect of over 55% in size; also: potency is read from the fitted curve at half-maximal effect
Procedure, shortened: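 Seed 3T3 Gli1-Luc cells at 2,000 per well; incubate 4 hr; add compound in DMSO, then conditioned medium; incubate at 37C with 5% CO2; add CellTiter-Fluor after 23 hr; read fluorescence 1 hr later.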

[6] = qHTS assay to identify small molecule agonists of the sonic hedgehog signaling (Shh) pathway (AID 1259368; calls by dose curve;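 also: NIH/3T3-derived 3T3Gli1-Luc cells carrying a stable Gli1-driven firefly luciferase reporter; series mostly up to about 92 µM; nearly all actives have a fitted effect of over 15% in size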)
Procedure, shortened: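 3T3Gli1-Luc (NIH/3T3 clone, stable Gli1-Luc); 4 hr pre-incubation, then cpd in DMSO 24 hr, 37 C/5% CO2; luciferase reagent 30 min RT; luminescence.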

[7] = qHTS assay to identify small molecule antagonists of the sonic hedgehog signaling (Shh) pathway (AID 1259369; calls by dose curve; also: nearly all actives have a fitted effect of over 45% in size; also: potency is read from the fitted curve at half-maximal effect)
Procedure, shortened: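 3T3Gli1-Luc, conditioned-medium-stimulated, 24hr cpd, 37C/5% CO2; Gli1-driven firefly Luc luminescence after 30min RT with luciferase reagent. Cells plated 4hr before cpd.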

[8] = target: Estrogen receptor beta (Homo sapiens) (UniProt Q92731); assay: qHTS assay to identify small molecule agonists of the estrogen receptor beta (ER-beta) signaling pathway (AID 1259377; active = well fitted activation curve with a large enough effect in the signal ratio in the repeat runs, not every such curve was filed as active; the % refers to the signal ratio)
Procedure, shortened: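 Read-out: beta-lactamase FRET fluorescence. Cell line: ER-beta-UAS-bla HEK293T in 2% charcoal-stripped FBS. Exposure: 16 hr at 37C. Substrate step: 2 h at room temperature.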

[9] = qHTS assay to identify small molecule agonists of the androgen receptor (AR) signaling pathway in the presence of an antagonist - cell viability counter screen (AID 1259379);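 also: MDA-kb2 human breast cancer cells carrying an MMTV luciferase reporter; series mostly up to about 92 µM; nearly all actives have a fitted effect of over 25% in size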
Procedure, shortened: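 Cells: MDA-kb2 (MMTV-luc, AR and GR elements), 3,000/well, 5 hr settle. Added: nilutamide 3.0uM final, then compounds (15 conc.). Incubation: 16 hr, 37C, no CO2. Read-out: CellTiter-Fluor, 1 hr, fluorescence.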

[10] = qHTS assay to identify small molecule antagonists of the estrogen receptor beta (ER-beta) signaling pathway - cell viability counter screen (AID 1259382); also: nearly all actives have a fitted effect of over 55% in size; also: potency is read from the fitted curve at half-maximal effect
Procedure, shortened: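 Cells: ER-beta-UAS-bla HEK293T, 2,000/well, 2% CS-FBS, 6 hr settle. Cpd + E2 (1nM final), 16 hr, 37C/5% CO2. Bla FRET substrate 2 hr RT, then CellTiter-Glo 30 min RT, luminescence.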

[11] = qHTS assay to identify small molecule agonists or antagonists of the thyroid stimulating hormone receptor (TSHR) signaling pathway - wild type cell line counter screen (AID 1259384; calls by dose curve)
Procedure, shortened: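 Wild-type Hek293 cells, 800/well, 18 h at 37C, then compound with Ro20-1724 for 30 min RT. cAMP by HTRF (cAMP-d2/anti-cAMP cryptate), 1 h RT, fluorescence read. 15 concentrations, triplicates.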

[12] = target: Thyrotropin receptor (Homo sapiens) (UniProt P16473); assay: qHTS assay to identify small molecule antagonists of the thyroid stimulating hormone receptor (TSHR) signaling pathway (AID 1259385; calls by dose curve; also: nearly all actives have a fitted effect of over 20% in size)
Procedure, shortened: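 TSHR-HEK293 cells (800/well) plated 18 h, then compounds with Ro20-1724 and TSH at 1.5 ng/mL final, 30 min at room temperature. cAMP quantified by HTRF (cAMP-d2/anti-cAMP-cryptate, 1 h); 15 concentrations in triplicate.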

[13] = target: Androgen receptor (Homo sapiens) (UniProt P10275); assay: qHTS assay to identify small molecule antagonists of the androgen receptor (AR) signaling pathway using the MDA cell line in the presence of 0.5 nM R1881 (AID 1259243); also: potency is read from the fitted curve at half-maximal effect; nearly all actives have a fitted effect of over 50% in size
Procedure, shortened: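 Luciferase luminescence is the read-out: compounds are tested for suppressing 0.5 nM R1881-driven MMTV reporter activity in MDA-kb2 cells after 16 hr at 37C.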

[14] = target: Estrogen receptor (Homo sapiens) (UniProt P03372); assay: qHTS assay to identify small molecule antagonists of the estrogen receptor alpha (ER-alpha) signaling pathway using the BG1 cell line in the presence of 0.1 nM 17-beta-estradiol (AID 1259244); also: nearly all actives have a fitted effect of over 50% in size
Procedure, shortened: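 Cells: VM7Luc4E2, endogenous ER-alpha, 4x ERE-luc stable. Pre-culture 5 d, phenol red-free, charcoal-stripped FBS. Plated 24 h, compound + E2 0.1 nM final, 22 h 37C/5% CO2. Readout ONE-Glo luminescence.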

[15] = qHTS assay to identify small molecule phospholipidosis (PLD) inducers (AID 1259344; active = well fitted curve in the direction sought with a large enough effect; an effect the other way counts as inactive or inconclusive)
Procedure, shortened: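 Quantitative HTS in HepG2: compound plus LipidTOX Red dye for 24 h, paraformaldehyde fixation with Hoechst 33342, widefield high-content imaging; amiodarone as positive and DMSO as negative control.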

[16] = qHTS assay to identify small molecule agonists of the sonic hedgehog signaling (Shh) pathway - cell viability counter screen (AID 1259366); also: potency is read from the fitted curve at half-maximal effect; nearly all actives have a fitted effect of over 50% in size
Procedure, shortened: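 Same-well cytotoxicity read. Gli1-Luc reporter 3T3 cells; compounds 24hr, 37C/5% CO2; CellTiter-Fluor fluorescence.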

[17] = target: Androgen receptor (Homo sapiens) (UniProt P10275); assay: qHTS assay to identify small molecule agonists of the androgen receptor (AR) signaling pathway in the presence of an antagonist (AID 1259381; calls by dose curve; also: nearly all actives have a fitted effect of over 15% in size)
Procedure, shortened: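 MDA-kb2 cells, 3,000/well, rested 5hr at 37C/0% CO2 → nilutamide 3.0uM final or buffer → compounds, 15 conc. → 16hr at 37C → ONE-Glo, 30min RT → luminescence.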

[18] = target: Estrogen receptor (Homo sapiens) (UniProt P03372); assay: qHTS assay to identify small molecule agonists of the estrogen receptor alpha (ER-alpha) signaling pathway in the presence of an antagonist (AID 1259383; calls by dose curve; also: top concentration of the series differs between compounds; nearly all actives have a fitted effect of over 15% in size)
Procedure, shortened: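 VM7Luc4E2, endog. ER-alpha + 4×ERE-luc; charcoal-stripped FBS, phenol red-free, 5 d; 24hr plating; +10.0nM ICI-182,780 (final); cpds 15 conc, 22hr, 37C/5% CO2; ONE-Glo luminescence.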

[19] = qHTS assay to identify small molecule agonists of the estrogen receptor beta (ER-beta) signaling pathway - cell viability counter screen (AID 1259380); also: potency is read from the fitted curve at half-maximal effect; nearly all actives have a fitted effect of over 30% in size
Procedure, shortened: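 HEK293T ER-beta-UAS-bla; 2% CS-FBS; 6 hr pre-plate, 16 hr cpd at 37C/5% CO2; LiveBLAzer read first, then CellTiter-Glo 30 min RT, luminescence.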

Measured: Potency

Estrogen receptor (Homo sapiens), sequence (P03372 whole entry, looked up): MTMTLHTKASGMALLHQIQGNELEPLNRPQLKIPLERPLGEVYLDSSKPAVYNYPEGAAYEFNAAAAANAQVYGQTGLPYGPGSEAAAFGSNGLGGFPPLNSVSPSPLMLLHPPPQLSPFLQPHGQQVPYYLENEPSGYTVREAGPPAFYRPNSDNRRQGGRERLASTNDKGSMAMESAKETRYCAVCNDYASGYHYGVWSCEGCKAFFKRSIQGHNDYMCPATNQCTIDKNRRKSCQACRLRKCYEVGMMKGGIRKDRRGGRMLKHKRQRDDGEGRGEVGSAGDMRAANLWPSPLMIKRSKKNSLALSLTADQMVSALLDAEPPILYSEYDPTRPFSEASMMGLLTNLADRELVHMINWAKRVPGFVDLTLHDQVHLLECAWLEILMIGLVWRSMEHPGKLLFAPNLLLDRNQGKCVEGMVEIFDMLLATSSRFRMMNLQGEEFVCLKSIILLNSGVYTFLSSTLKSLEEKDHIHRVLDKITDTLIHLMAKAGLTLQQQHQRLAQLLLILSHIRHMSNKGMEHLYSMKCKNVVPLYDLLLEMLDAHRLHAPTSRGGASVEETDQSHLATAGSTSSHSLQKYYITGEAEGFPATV
Thyrotropin receptor (Homo sapiens), sequence (P16473 whole entry, looked up): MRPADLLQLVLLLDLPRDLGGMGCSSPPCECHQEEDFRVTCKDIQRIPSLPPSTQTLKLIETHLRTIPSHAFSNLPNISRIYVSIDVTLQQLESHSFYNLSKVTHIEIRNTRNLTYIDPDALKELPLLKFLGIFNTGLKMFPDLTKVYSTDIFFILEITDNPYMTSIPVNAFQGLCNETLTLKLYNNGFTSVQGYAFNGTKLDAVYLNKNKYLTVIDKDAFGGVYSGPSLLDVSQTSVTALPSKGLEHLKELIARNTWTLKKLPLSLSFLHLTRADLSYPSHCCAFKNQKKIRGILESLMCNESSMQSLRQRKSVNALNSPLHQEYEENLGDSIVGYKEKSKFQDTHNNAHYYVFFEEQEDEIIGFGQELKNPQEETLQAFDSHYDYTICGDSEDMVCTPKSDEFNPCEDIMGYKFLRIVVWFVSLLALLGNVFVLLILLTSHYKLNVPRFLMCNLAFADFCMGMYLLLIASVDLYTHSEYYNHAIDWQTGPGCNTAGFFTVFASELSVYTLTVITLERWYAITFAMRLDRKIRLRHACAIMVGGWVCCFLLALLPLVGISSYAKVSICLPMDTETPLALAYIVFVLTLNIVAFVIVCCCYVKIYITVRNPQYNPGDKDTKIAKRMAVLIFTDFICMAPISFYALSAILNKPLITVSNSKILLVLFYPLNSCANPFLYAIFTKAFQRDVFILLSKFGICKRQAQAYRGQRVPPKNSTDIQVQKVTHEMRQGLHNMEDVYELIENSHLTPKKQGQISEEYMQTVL
Androgen receptor (Homo sapiens), sequence (P10275 whole entry, looked up): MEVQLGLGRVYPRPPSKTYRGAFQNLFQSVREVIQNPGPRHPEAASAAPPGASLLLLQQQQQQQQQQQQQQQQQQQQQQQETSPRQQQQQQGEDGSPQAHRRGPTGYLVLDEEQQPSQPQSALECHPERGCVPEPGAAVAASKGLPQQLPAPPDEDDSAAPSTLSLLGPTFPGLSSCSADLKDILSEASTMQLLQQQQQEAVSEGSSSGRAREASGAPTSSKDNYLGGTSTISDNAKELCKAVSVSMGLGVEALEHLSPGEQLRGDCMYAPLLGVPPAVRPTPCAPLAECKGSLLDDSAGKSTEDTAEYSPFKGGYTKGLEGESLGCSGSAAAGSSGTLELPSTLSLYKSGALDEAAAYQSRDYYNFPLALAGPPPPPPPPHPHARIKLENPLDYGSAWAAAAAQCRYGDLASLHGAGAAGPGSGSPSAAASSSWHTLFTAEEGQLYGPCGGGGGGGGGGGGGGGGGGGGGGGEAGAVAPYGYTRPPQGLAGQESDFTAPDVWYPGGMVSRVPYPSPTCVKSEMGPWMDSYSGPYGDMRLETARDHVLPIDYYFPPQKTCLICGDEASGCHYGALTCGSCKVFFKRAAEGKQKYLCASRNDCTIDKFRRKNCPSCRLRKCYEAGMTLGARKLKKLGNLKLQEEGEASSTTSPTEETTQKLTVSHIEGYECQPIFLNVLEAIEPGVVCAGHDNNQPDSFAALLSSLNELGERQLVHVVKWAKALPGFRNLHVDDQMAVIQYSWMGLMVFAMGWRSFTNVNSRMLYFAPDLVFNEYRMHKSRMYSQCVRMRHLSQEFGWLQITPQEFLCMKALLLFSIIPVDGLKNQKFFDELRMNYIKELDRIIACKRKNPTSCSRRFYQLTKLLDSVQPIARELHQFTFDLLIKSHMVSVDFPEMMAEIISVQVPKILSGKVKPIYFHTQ
Estrogen receptor beta (Homo sapiens), sequence (Q92731 whole entry, looked up): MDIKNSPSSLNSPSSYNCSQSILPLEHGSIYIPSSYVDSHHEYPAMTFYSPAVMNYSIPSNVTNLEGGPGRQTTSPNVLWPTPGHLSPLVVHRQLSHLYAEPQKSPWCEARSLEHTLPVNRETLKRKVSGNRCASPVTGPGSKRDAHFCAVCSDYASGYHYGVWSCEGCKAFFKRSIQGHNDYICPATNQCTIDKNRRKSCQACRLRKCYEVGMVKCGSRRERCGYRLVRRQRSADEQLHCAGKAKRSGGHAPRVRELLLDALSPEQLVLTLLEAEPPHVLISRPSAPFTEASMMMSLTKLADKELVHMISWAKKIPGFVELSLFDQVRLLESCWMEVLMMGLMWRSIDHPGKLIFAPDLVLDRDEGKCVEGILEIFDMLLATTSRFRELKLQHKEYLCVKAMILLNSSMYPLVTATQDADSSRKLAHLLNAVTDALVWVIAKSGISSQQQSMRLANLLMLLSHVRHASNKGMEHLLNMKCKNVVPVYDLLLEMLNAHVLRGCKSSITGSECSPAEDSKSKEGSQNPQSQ

CCC(Cl)C(Cl)C(Cl)CC(Cl)C(Cl)C(C)Cl (stereo not given)
not listed: [13] | [14] | [15] | [16] | [17] | [18] | [19]
inactive: all other assays above

COc1cccc2c1C(=O)c1c(O)c3c(c(O)c1C2=O)C[C@@](O)(C(=O)CO)C[C@@H]3O[C@H]1C[C@H](N)[C@H](O[C@@H]2CCCCO2)[C@H](C)O1
active: [1] 13.3 µM | [13] 2.11 µM | [3] 11.9 µM | [16] 11.9 µM | [5] 11.9 µM
inactive: [14] | [15] | [4] | [6] | [17] | [18] | [11] | [12]

CCCCCCCCCCCCCCCC[N+](C)(C)CCN(Cc1ccc(OC)cc1)c1ncccn1
inactive: [1] | [14] | [15] | [3] | [6] | [18] | [11]
active: [7] 2.66 µM | [19] 11.9 µM | [10] 13.3 µM
